SSB-PriA inh = inhibitors of Klebsiella pneumoniae PriA binding to SSB C-terminal tail | AlphaScreen SSBct-PriA binding, biotinylated peptide | inhibition, % at 33 µM | 430,000 compounds, 0.6% hits | AID 1272365; in the data active = inhibition mostly above about 37%, no sharp cut-off; inactive = mostly below about 20%;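 note: plate controls were negative control peptide for no effect and reference peptide for full effect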
CCHFV vOTU inh = blocks the CCHF virus ovarian tumor domain protease. AID 651958. inhibition, % at 11.5 µM. 370,000 compounds, 0.55% hits. CCHFV vOTU protease, Pep-AMC fluorescence; in the data active = inhibition above about 30%; note: 0% = vehicle wells with enzyme and 100% = no enzyme wells
ugtP null kill = growth inhibition of S. aureus ugtP deletion strain. S. aureus RN4220 ugtP deletion, OD600 growth, 16 h. growth inhibition, % (test concentration not listed). 330,000 compounds, 0.54% hits; in the data active = growth inhibition above about 68%;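 note: plate controls were untreated wells for no effect and antibiotic for full effect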
Mtb hypoxia inh = inhibitors of hypoxia-regulated fluorescent reporter in Mycobacterium tuberculosis. M. tuberculosis hypoxia-regulated fluorescent reporter, fluorescence. fluorescence inhibition, % (no concentration beside the values). 300,000 compounds, 0.1% hits. AID 1159583; in the data active = fluorescence inhibition mostly above about 23%, no sharp cut-off; inactive = mostly below about 17%
RN4220 kill = kills Staphylococcus aureus RN4220. AID 1259311. 330,000 compounds, 0.33% hits. S. aureus RN4220 growth, OD600, 16 h. inhibition, % (concentration not given with the values); in the data active = inhibition above about 85%;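 note: plate controls were untreated cells for no effect and reference antibiotic for full effect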
The depositor's hits bear a star; nt = not tested or not shown; ! = a repeat was not active. Sampled rows, rich in hits. Any-hit rate of the full collection: about 1.4%.

SMILES	SSB-PriA inh	CCHFV vOTU inh	ugtP null kill	Mtb hypoxia inh	RN4220 kill
Cc1ccc(C(C)C)c(OCC(=O)c2c(O)c3ccccc3oc2=O)c1	-22	0	86*	14	86*
CCC1CCc2c(c3ccccc3[nH]c2=O)O1 (centres undefined)	87*	9	-20	4	-11
O=C(Nc1ccc(F)cc1)NC1(C(=O)NCc2ccc3c(c2)OCO3)CCCCC1	-10	6	100*	10	37
Cc1csc(NC(=O)C2CN(C(=O)c3c[nH]c4ccccc34)C2)n1	-25	nt	nt	nt	nt
Cc1ccc2nc(N3CC(C(=O)Nc4ccc(Br)cc4F)C3)sc2c1	-7	nt	nt	nt	nt
O=C(CCCS(=O)(=O)Cc1ccccc1)Nc1ccc(-c2nc3ccccc3[nH]2)cc1	-4	nt	nt	nt	nt
CCN(c1ccc(NS(=O)(=O)c2cc(Cl)ccc2Cl)cc1)C(C)C	40*	18	3	11	6
O=C(CSc1nc2ccccc2c(=O)n1Cc1ccc(C(=O)NC2CC2)cc1)Nc1cc(F)ccc1F	-15	nt	nt	nt	nt
COc1cc(-c2noc(C)c2C=Cc2ccc(N)cc2)cc(OC)c1OC	nt	nt	-1	-9	-1
Brc1ccccc1OCCNCc1ccccc1	-11	-4	-3	-10	3
Cc1cc(N)nc(Nc2ccc(C(N)=O)cc2)n1	-6	nt	nt	nt	nt
O=C(NC1CCCCC1)c1sc(=S)n2c1[nH]c(=O)c1ccccc12	-15	-3	100*	3	100*
COCCN1CCCc2ccc(NC(=O)c3cccc(Br)c3)cc21	56*	nt	nt	nt	nt
CC(=O)/C(N=Nc1cc2c(c([N+](=O)[O-])c1C)C(C)(C)CC2(C)C)=C(\C)O	nt	-10	89*	0	-3
ON=Cc1cc(Br)ccc1OCc1ccccc1F	-23	nt	87*	nt	6
O=C(Nc1ccccc1N1CCCCC1)c1cc(S(=O)(=O)N2CCOCC2)ccc1F	47*	18	9	-4	13
CC(C)=CCC12Oc3cc(O)ccc3C1(O)Oc1cc(O)c([C@H]3C=C(C)CC(c4ccc(O)cc4O)[C@H]3C(=O)c3ccc(O)cc3O)c(O)c1C2=O (some centres undefined)	17	nt	100*	nt	96*
O=C(O)c1ccccc1Nc1ccc([N+](=O)[O-])c2nonc12	57*!	nt	17	19	8
O=C(NCCc1ccccc1)NCCn1ccnc1-c1ncccn1	96*	nt	nt	nt	nt
Oc1ccc(-c2nc3ccc4ccccc4c3c3c2CCC3)cc1O	12	0	98*	2	-4
Oc1ccc(-n2cccc2C=Nn2cnnc2)cc1	-9	nt	2	0	3
CC(C)Nc1nc(-c2ccccn2)nnc1-c1ccccc1	154*	nt	nt	nt	nt
CCc1nc2sc3c(c2c(=O)o1)CCCC3	69*	8	4	0	5
O=C(COC(=O)C1COc2ccccc2O1)Nc1cccc(F)c1 (centres undefined)	2	10	0	28*	1
Cc1cc(C(=O)NN=Cc2cccn2C)n[nH]1	-18	nt	15	8	1
SMILES	SSB-PriA inh	CCHFV vOTU inh	ugtP null kill	Mtb hypoxia inh	RN4220 kill
O=[N+]([O-])c1ccc(/C=N/Nc2ccnc3cc(Cl)ccc23)o1	nt	18	nt	nt	nt
Cc1ccc(-n2c(=S)sc3c(=O)n(C)c(SCC(=O)Nc4ccc(C)c(F)c4)nc32)cc1	7	nt	nt	nt	nt
O=C(NC(=S)N1CCN(c2ccc(C(F)(F)F)cc2[N+](=O)[O-])CC1)c1cccs1	51*	10	13	11	21
Cc1ccc(S(=O)(=O)N(C)c2ccc(C(=O)NCc3cccnc3)cc2)cc1	39*	23	2	0	1
CC(C)(C)OC(=O)NN=Cc1cccn1-c1ccc([N+](=O)[O-])cc1	nt	nt	0	14	3
O=C(Cc1ccc(Cl)cc1)NNC(=O)c1ccc(=O)n(Cc2ccc(Cl)cc2)c1	-8	nt	nt	nt	nt
O=S(=O)(c1cccnc1)N1Cc2cncnc2C1	3	nt	nt	nt	nt
COc1ccc(CCNCCC(c2ccccc2)c2ccccc2)cc1OC	nt	8	nt	nt	nt
O=C(NCCC(c1ccccc1)c1ccccc1)C(=O)Nc1ccncc1	47*	nt	nt	nt	nt
COc1ccc(C(=O)N2C(=S)NC(=O)/C2=C\c2ccc(C)cc2)cc1	-6	6	100*	2	-9
Brc1ccc(CN2CC(c3nc(-c4ncccn4)no3)C2)o1	-11	nt	nt	nt	nt
